Screen size: about 220,000 compounds; about 16,000 (7.3%) were called active. Not shown: some 25% with an inconclusive outcome. Calls come from the whole dose curve; as a rule, active = well fitted inhibition curve with a large enough effect (not every such curve was filed as active); inconclusive = small, poorly fitted or top-dose-only effect, or another doubt; inactive = no such curve, though single readings can be large or run the other way. Many of the other results were omitted from the sample, so actives are more common in it than they were.
Molecular target: Aldehyde dehydrogenase 1A1 (Homo sapiens) (UniProt P00352)
Sequence (P00352 whole entry, looked up): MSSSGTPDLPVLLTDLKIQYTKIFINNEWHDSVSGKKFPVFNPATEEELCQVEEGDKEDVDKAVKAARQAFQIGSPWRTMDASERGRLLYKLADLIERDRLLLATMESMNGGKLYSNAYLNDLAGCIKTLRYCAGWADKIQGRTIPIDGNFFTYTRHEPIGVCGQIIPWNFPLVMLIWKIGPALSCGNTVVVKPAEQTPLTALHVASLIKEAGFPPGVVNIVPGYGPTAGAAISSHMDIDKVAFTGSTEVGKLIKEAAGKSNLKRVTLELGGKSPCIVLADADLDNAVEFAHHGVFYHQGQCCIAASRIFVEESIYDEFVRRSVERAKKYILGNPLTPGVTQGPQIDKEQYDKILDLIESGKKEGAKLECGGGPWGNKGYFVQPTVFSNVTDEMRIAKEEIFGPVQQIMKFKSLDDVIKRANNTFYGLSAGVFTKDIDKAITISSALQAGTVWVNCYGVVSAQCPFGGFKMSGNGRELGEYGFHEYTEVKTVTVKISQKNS
Experiment: qHTS Assay for Inhibitors of Aldehyde Dehydrogenase 1 (ALDH1A1);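 for activity, negative = inhibition: plate controls were no enzyme wells and a reference inhibitor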
Conditions: Purified ALDH1A1, NADH fluorescence, propionaldehyde substrate; series mostly up to 75.3 µM
Potency is the fitted concentration of half-maximal effect.

Potency, inactive:
CCN(C(=O)COC(=O)/C=C/c1nc2ccccc2s1)C1CCS(=O)(=O)C1 (stereo not given)
O=C(Nc1ccncc1)c1ccccc1[N+](=O)[O-]
CC(Nc1nc(N2CCCC2)nc2ccccc12)c1ccccc1 (stereo not given)
CN(c1ccccc1)S(=O)(=O)c1ccc(Cl)c(C(=O)OCC(=O)N2CCOCC2)c1
CCOC(=O)/C(C#N)=C/c1ccc(N2CCN(Cc3ccccc3)CC2)cc1
CCc1n[nH]c(=S)n1/N=C/c1c[nH]c2ccc(Br)cc12
Cc1nn(CC(=O)Nc2ccc(C#N)cc2)c(C)c1[N+](=O)[O-]
CC(C)(C)OC(=O)NCCCCC1=CC2=CC(=O)C(C)(OC(=O)c3cccs3)C(=O)C2=CO1 (stereo not given)
CC(C)(C)NC(=O)CN(C(=O)c1ccc(Cl)nc1)c1cccc2ccccc12
CC1CCCCC1NC(=O)COC(=O)Cc1ccc(Br)cc1 (stereo not given)
Cn1nc(C(C)(C)C)c(NC(=O)c2sccc2Cl)c1C(C)(C)C
S=C(Nc1ccc(Br)cc1Cl)N1CCC2(CC1)OCCO2
Cc1cc([N+](=O)[O-])nn1CCCC(=O)Nc1cccnc1Cl
Oc1ccc(N=Nc2nccs2)c(O)c1
COC(=O)C(C(=O)Nc1cccc(Cl)c1C)C1CCCC1 (stereo not given)
CCn1c2ccccc2c2cc(NC(=O)COC(=O)c3ccccc3Br)ccc21
Cc1ccc(-c2c(C)n([O-])c3c([n+]2=O)CCC3)cc1
CCCCOCCCNC(=O)c1ccccc1OCC
COC(=O)/C(NC(C)=O)=C(\C)c1ccc(Cl)cc1
CCc1ccc(CN(C)Cc2nc(Cc3ccccc3)no2)nc1
O=S(=O)(c1cccc(C(F)(F)F)c1)N1CCN(c2cnccn2)CC1
Cc1ccc(COc2ccc(/C=N/NC(=O)CN3CCCCC3)cc2)cc1
CC(C)NC(=O)CSc1nnc(COc2ccccc2Cl)o1
Cc1nc(Cl)c2oc3ccccc3c2n1
S=c1[nH]nc(-c2ccncc2)n1/N=C/c1ccccc1Cl
Clc1ccc2nc(CSc3ccccc3)cn2c1
C(=N/Nc1cc(N2CCOCC2)nc(N2CCOCC2)n1)/c1ccccc1
Cc1ccc(CC(=O)Nc2cccc(C#N)c2)cc1
O=C1NCC(=O)N(Cc2ccccc2)/C1=C/c1ccccc1
CCCOC(=O)c1[nH]c2c(c1C)C(=O)CC(c1cccs1)C2 (stereo not given)
CCOc1cccc(-c2nn3c(-c4ccccn4)nnc3s2)c1
Cc1ccc(-c2cc(=O)c3ccc(F)cc3[nH]2)cc1
CN(C)C(=O)c1nc2ccc(Cl)cn2c1CN1CCN(c2ncccn2)CC1
CC(=O)Cc1nsc(NC(=O)c2csc3c2CCCC3)n1
N#Cc1ccc(Oc2ccc(C(F)(F)F)cc2NC(=O)c2ccc(F)cc2)cc1
Cc1ccc(NC(=S)N(CCCN2CCC(C)CC2)Cc2ccco2)cc1
COc1ccc(-c2nnc3ccc(SCc4ccccc4)nn23)cc1
Cc1ccc(NC(=O)c2ccccn2)cc1S(=O)(=O)N1CCOCC1
Cc1cc(C)cc(OCC(=O)Nc2nc3ccc([N+](=O)[O-])cc3s2)c1
CCOC(=O)c1ccc(NC(=O)CSc2nnc(COc3ccccc3OC)n2C)cc1
CCN(CCCNC(=O)CSc1cc(=O)n(C)c2cc(Cl)ccc12)Cc1ccccc1
Cc1nc(N)c(Br)c(C)c1Br
COc1ccc(F)c(-c2nc(CN3CCC(c4ccccc4)CC3)c(C)o2)c1
CCCCCCCCc1c(O)nc(-n2[nH]c(C)c(CCO)c2=O)[nH]c1=O
O=C(NC1(C(F)(F)F)NC(=O)N(C2CCCCC2)C1=O)c1ccco1 (stereo not given)
Cc1cccc(NC(=S)N2CCC(O)CC2)c1C
O=C(O)CCCCCNc1ncnc2ccc(Br)cc12
CCOC(=O)c1[nH]ncc1CN1CCCC(C(=O)c2ccc(OC)cc2C)C1 (stereo not given)
CCOc1ccc(S(=O)(=O)N(CC(=O)NCC(F)(F)F)Cc2ccco2)cc1
COc1ccc(C(=O)NNC(=O)c2cc(C)[nH]n2)cc1
COc1ccc(CCN(C)CCN2C(=O)c3ccccc3C2=O)cc1OC
Cc1c(C(N)=O)sc2ncn(CCOc3ccccc3)c(=O)c12
CC(=O)N1CCN(S(=O)(=O)c2c(F)cc(F)c(Cl)c2F)CC1
CCCCc1ccc(S(N)(=O)=O)cc1
O=C(N/N=C/c1ccc2c(c1)OCO2)c1ccc(Cn2cc([N+](=O)[O-])cn2)o1
COc1ccc(-c2csc(Nc3ccccn3)n2)cc1
COc1ccccc1NC(=O)c1ccc(C)s1
CCOC(=O)C(C(=O)OCC)C(C#N)c1ccccc1 (stereo not given)
O=C(COC(=O)c1ccc[nH]c1=O)Nc1ccc2c(c1)OC(F)(F)O2
Cc1ccc(N2C(=O)C3CC3C2=O)cc1 (stereo not given)
CCCOc1ccc(C(=O)NCCc2ccccc2)cc1
COc1ccc(C)cc1NC(=O)CSc1nnc(CC(=O)Nc2ccccc2F)n1C
NS(=O)(=O)c1ccc(CCNC(=O)CCCn2c(SCC(=O)N3CCCC3)nc3ccsc3c2=O)cc1
c1nnc2c3c4c(sc3ncn12)CCC4
CN(CC(=O)Nc1ccccc1[N+](=O)[O-])Cc1ccc(Br)cc1
CO/N=C/c1cn(-c2ccc(Cl)cc2)nn1
Cc1ccc(C(=O)NC(=S)NCc2cccnc2)cc1
O=C(NNC(=O)C1CCN(c2ncccn2)CC1)c1ccccc1
O=C(Nc1cccnc1)c1cc2cc(Br)ccc2oc1=O
CCOC(=O)c1cnc2[nH]c3ccccc3n2c1=O
COCCn1c(CN2CCC(Cc3ccccc3)CC2)nc2c1c(=O)n(C)c(=O)n2C
Cc1cc(C)n(-c2nnc(N3CCN(c4ccccc4)CC3)nn2)n1
O=C(c1cccc(S(=O)(=O)N2CCCC2)c1)N(Cc1ccco1)C1CCS(=O)(=O)C1 (stereo not given)
Cc1cc([N+](=O)[O-])ccc1NC(=O)c1ccc(NC(=O)C(C)C)cc1
Cc1ccnc(SCC(N)=O)n1
O=C(COc1ccccc1)Nc1ccc(N2CCN(C(=O)c3cccs3)CC2)cc1
Cc1ccc(NC(=O)OCCNC(=O)c2ccncc2)cc1
C/C(=N/Nc1ccc(Cl)cc1)c1cnnc(-c2ccccc2)n1
CCCn1nc(C(=O)N2CCCc3ccccc32)c2ccccc2c1=O
Cc1cc(N2CCN(C)CC2)nc2ccc(NC(=S)N3CCOCC3)cc12
C/C(=N\Nc1nc(Nc2ccccc2)nc(N2CCOCC2)n1)c1cccs1
O=C(COC(=O)CNS(=O)(=O)c1ccccc1)NC12CC3CC(CC(C3)C1)C2
COc1ccc(C2C(C(=O)N3CCN(c4ccc(OC)cc4)CC3)c3ccccc3C(=O)N2C)cc1 (stereo not given)
O=C(/C=C/c1ccccc1)c1ccccc1O
O=C(N/N=C/c1ccc(OCc2ccccc2)cc1)c1ccc(O)cc1
CC(C)Oc1ccc(Cc2n[nH]c(=S)n2Cc2ccccc2)cc1Cl
O=C(CSc1nnnn1-c1ccc(O)cc1)N1N=C(c2ccc3ccccc3c2)CC1c1ccccc1 (stereo not given)
Cc1cc(NC(=O)CSCc2ccccc2C)no1
O=C(NC1CCCCC1)C1c2ccccc2C(=O)N1Cc1ccco1 (stereo not given)

Potency, active:
CCCNS(=O)(=O)c1ccc2c(c1)CCCN2C(C)=O 22.4 µM
CC1CCCN(C(=O)c2ccc3c(c2)C(=O)N(CCC2=CCCCC2)C3=O)C1 (stereo not given) 0.501 µM
O=C(CSc1nc2ccccc2[nH]1)N/N=C/C=C\c1ccccc1[N+](=O)[O-] 5.01 µM
COc1ccc(C(=O)N(Cc2ccc(N(C)C)cc2)C2CCS(=O)(=O)C2)cc1 (stereo not given) 5.62 µM
COc1cccc(CNC(=O)CCC2CCCN(C(=O)c3ccoc3C)C2)c1 (stereo not given) 22.4 µM
COc1ccc(C(c2nnnn2Cc2cccs2)N2CCN(c3ccccc3)CC2)cc1OC (stereo not given) 2 µM
S=C(NCc1ccc2c(c1)OCO2)NCc1ccco1 20 µM
O=C(CN1C(=O)/C(=C/c2ccccc2F)Sc2ccccc21)NCc1cccnc1 20 µM
CC(=O)c1ccc(OCCN2CCOCC2)cc1 25.1 µM
Cc1ccc(/C=C/C(=O)Nc2cc(S(=O)(=O)N3CCCCCC3)ccc2OCC(F)(F)F)o1 28.2 µM
CCCOc1ccc(C2c3c(oc4cc(C)c(C)cc4c3=O)C(=O)N2CCCN2CCOCC2)cc1 (stereo not given) 3.98 µM
CCn1c(-c2cc(OC)ccc2OC)csc1=Nc1c(C)n(C)n(-c2ccccc2)c1=O 22.4 µM
O=C(CSc1ncn[nH]1)Nc1nc(-c2cccc([N+](=O)[O-])c2)cs1 17.8 µM
Cc1ccc(-c2noc(CSc3nnnn3-c3ccccc3)n2)cc1 7.08 µM
Cc1ccc(N2C(=O)CC(NCc3ccc4c(c3)OCO4)C2=O)cc1Cl (stereo not given) 22.4 µM
COc1ccc(C(C)=O)cc1COC(=O)Cn1cnc2ccccc2c1=O 20 µM
CCOC(=O)c1sc(=S)n2c1[nH]c(=O)c1ccc(C(=O)OC)cc12 8.91 µM
CCCC(=O)Nc1cccc(NC(=S)NC(=O)C(C)Oc2ccc(Cl)cc2Cl)c1 (stereo not given) 10 µM
CCn1cc(C(=O)NCCCN2CCCCCC2)c(=O)c2cc(S(=O)(=O)N3CCc4ccccc4C3)ccc21 7.94 µM
Cc1nn2c(c1-c1ccccc1)N=C(c1ccco1)CC2c1ccccc1 (stereo not given) 22.4 µM

activity, negative = inhibition, inactive:
C#CCCOC(=O)N1C2=NC(C(=O)OC)=C(C(=O)OC)[C@@H]3N(C)c4ccc(OC)cc4[C@]23C[C@H]1C(=O)OC 4.88% [at 13.5 µM]

From PubChem BioAssay AID1030 (National Center for Advancing Translational Sciences (NCATS), 2008)
